# According to PubChem BioAssay (NCATS):
# Inconclusive results are not listed. Entries that show only a call come without a potency. Unmarked numbers belong to inactive results. The source made the active and inactive calls. Unless noted, the call rests on the fitted dose curve; in most records, active means well fitted curve in the direction sought with a large enough effect; inconclusive means small, poorly fitted or top-dose-only effect, or another doubt; inactive means no such curve, though single readings can be large; an effect the other way counts as inactive or inconclusive.
# Key:
# [1] = target: ATP-dependent 6-phosphofructokinase (Trypanosoma brucei brucei) (UniProt O15648); experiment: qHTS Assay to Find Inhibitors of T. brucei phosphofructokinase: hit validation (AID 492961);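 further: luminescence reports ADP formed as PFK phosphorylates fructose-6-phosphate with ATP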
# Procedure, shortened: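 ADP-Glo luminescence read-out of ADP formed by 1.25 nM PFK from 0.1 mM ATP and 0.5 mM F6P (TEA pH 8.0, 45 min, RT). Compounds titrated; activity normalized to no-enzyme and full-enzyme controls.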
# [2] = qHTS profiling for inhibitors of Plasmodium falciparum proliferation (AID 504749); further: nearly all actives have a fitted effect of over 60% in size; settings: P. falciparum in erythrocytes, SYBR Green DNA, 72 h
# Procedure, shortened: (§1)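 In a 72 h erythrocytic culture (37 C, humidified, 5% CO2) at 2.5% hematocrit and 0.3% starting parasitemia, compounds were tested; SYBR Green I in detergent lysis buffer stained parasite DNA overnight.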
# [3] = test system: AS120; experiment: as above; settings: P. falciparum in erythrocytes, SYBR Green DNA, 72 h; series mostly up to 28.7 µM
# Procedure, shortened: as §1
# [4] = test system: ATS189; experiment: as above; settings: P. falciparum in erythrocytes, SYBR Green DNA, 72 h; series mostly up to 28.7 µM
# Procedure, shortened: as §1
# [5] = test system: CP185; experiment: as above; settings: P. falciparum in erythrocytes, SYBR Green DNA, 72 h; series mostly up to 28.7 µM
# Procedure, shortened: as §1
# [6] = test system: CP191; experiment: as above; settings: P. falciparum in erythrocytes, SYBR Green DNA, 72 h; series mostly up to 28.7 µM
# Procedure, shortened: as §1
# [7] = test system: CP192; experiment: as above; settings: P. falciparum in erythrocytes, SYBR Green DNA, 72 h; series mostly up to 28.7 µM
# Procedure, shortened: as §1
# [8] = test system: CP201; experiment: as above; settings: P. falciparum in erythrocytes, SYBR Green DNA, 72 h; series mostly up to 28.7 µM
# Procedure, shortened: as §1
# [9] = test system: CP237; experiment: as above; settings: P. falciparum in erythrocytes, SYBR Green DNA, 72 h; series mostly up to 28.7 µM
# Procedure, shortened: as §1
# [10] = test system: CP247; experiment: as above; settings: P. falciparum in erythrocytes, SYBR Green DNA, 72 h; series mostly up to 28.7 µM
# Procedure, shortened: as §1
# [11] = test system: DIV30; experiment: as above; settings: P. falciparum in erythrocytes, SYBR Green DNA, 72 h; series mostly up to 28.7 µM
# Procedure, shortened: as §1
# [12] = test system: HB3; experiment: as above; settings: P. falciparum in erythrocytes, SYBR Green DNA, 72 h; series mostly up to 28.7 µM
# Procedure, shortened: as §1
# [13] = test system: P94_40; experiment: as above; settings: P. falciparum in erythrocytes, SYBR Green DNA, 72 h; series mostly up to 28.7 µM
# Procedure, shortened: as §1
# [14] = test system: PC49; experiment: as above; settings: P. falciparum in erythrocytes, SYBR Green DNA, 72 h; series mostly up to 28.7 µM
# Procedure, shortened: as §1
# [15] = test system: TAB113; experiment: as above; settings: P. falciparum in erythrocytes, SYBR Green DNA, 72 h; series mostly up to 28.7 µM
# Procedure, shortened: as §1
# [16] = test system: W2; experiment: as above; settings: P. falciparum in erythrocytes, SYBR Green DNA, 72 h; series mostly up to 28.7 µM
# Procedure, shortened: as §1
# [17] = target: Cytochrome P450 2C9 (Homo sapiens) (UniProt P11712); experiment: qHTS Assay for Inhibitors and Substrates of Cytochrome P450 2C9 (AID 883); further: nearly all actives have a fitted effect of over 60% in size; further: potency means the concentration at half of the fitted maximal effect
# Procedure, shortened: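 Luminescent read-out of deoxyluciferin hydroxylation, normalized to 57uM sulphaphenazole (AC100). Reaction: 10nM enzyme, 100uM Luciferin-H (equal to KM), 25mM KPO4, 10 min compound preincubation, then 60 min with NADPH regeneration, both at 37C.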
# [18] = target: Cytochrome P450 3A4 (Homo sapiens) (UniProt P08684); experiment: qHTS Assay for Inhibitors and Substrates of Cytochrome P450 3A4 (AID 884); further: nearly all actives have a fitted effect of over 50% in size; further: potency means the concentration at half of the fitted maximal effect
# Procedure, shortened: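 Luminescent readout of luciferin produced by CYP3A4 (20 nM) dealkylation of Luciferin-PPXE, 25 uM (its KM). NADPH-driven reaction ran 60 min at RT after 10 min compound preincubation; data scaled to 57 uM ketoconazole as 100% inhibition.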
# [19] = qHTS Assay for Identification of Small Molecule Antagonists for NFkB Signaling Pathway (AID 895; active means well fitted inhibition curve with a large enough effect in the signal ratio, with a control signal flat, not every such curve was filed as active; the % refers to the signal ratio; further: potency means the concentration at half of the fitted maximal effect)
# Procedure, shortened: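 Beta-lactamase reporter read-out (460 and 530 nm emission ratio, 405 nm excitation, 2 hrs substrate loading RT) after 5 hr stimulation with 10 pM TNF alpha in compound-treated NFkB-bla ME-180 cells in low-serum medium.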
# [20] = qHTS Assay for Identification of Small Molecule Agonists for Hypoxia Response Element Signaling Pathway (AID 914; active means well fitted activation curve with a large enough effect in the signal ratio, with a control signal flat, not every such curve was filed as active; the % refers to the signal ratio); settings: ME-180 (cervical carcinoma) HRE-bla reporter, beta-lactamase ratio, CoCl2, 17 h; activation: active compounds read high
# Procedure, shortened: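 Read-out: CCF4 FRET ratio of 460nm to 530nm emission (excitation 405nm) after 2.5 hours at room temperature, taken from HRE-bla ME-180 cells that had been exposed to compound and EC50 CoCl2 for 17 hours.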
# Chain of Cytochrome P450 3A4 (Homo sapiens) (P08684 whole entry, looked up): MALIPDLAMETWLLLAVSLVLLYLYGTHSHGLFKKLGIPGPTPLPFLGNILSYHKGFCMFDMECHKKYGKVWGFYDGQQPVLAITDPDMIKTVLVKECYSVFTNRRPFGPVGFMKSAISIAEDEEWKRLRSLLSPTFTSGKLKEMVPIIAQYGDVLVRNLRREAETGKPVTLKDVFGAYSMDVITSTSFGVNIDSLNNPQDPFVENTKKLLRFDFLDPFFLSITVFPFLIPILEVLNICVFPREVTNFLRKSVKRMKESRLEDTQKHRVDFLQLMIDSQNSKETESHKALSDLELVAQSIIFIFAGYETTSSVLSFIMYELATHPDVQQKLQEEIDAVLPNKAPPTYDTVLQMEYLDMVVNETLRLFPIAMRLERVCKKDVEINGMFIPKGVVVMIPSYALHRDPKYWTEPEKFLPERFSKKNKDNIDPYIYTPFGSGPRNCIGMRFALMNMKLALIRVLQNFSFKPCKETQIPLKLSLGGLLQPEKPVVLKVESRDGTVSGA
# Chain of Cytochrome P450 2C9 (Homo sapiens) (P11712 whole entry, looked up): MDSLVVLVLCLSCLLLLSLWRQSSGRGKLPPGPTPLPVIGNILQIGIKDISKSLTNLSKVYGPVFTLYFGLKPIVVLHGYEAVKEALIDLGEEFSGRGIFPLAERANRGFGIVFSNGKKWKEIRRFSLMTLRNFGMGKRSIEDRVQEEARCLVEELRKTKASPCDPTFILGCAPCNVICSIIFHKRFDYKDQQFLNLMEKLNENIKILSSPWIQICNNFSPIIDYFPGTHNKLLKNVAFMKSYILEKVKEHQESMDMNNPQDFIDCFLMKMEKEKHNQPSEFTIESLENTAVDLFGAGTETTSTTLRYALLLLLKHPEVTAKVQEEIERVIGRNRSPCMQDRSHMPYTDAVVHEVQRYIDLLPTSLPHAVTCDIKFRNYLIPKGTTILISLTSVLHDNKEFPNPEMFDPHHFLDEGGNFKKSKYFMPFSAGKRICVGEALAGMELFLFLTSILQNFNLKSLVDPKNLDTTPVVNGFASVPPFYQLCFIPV
# Chain of ATP-dependent 6-phosphofructokinase (Trypanosoma brucei brucei) (O15648 whole entry, looked up): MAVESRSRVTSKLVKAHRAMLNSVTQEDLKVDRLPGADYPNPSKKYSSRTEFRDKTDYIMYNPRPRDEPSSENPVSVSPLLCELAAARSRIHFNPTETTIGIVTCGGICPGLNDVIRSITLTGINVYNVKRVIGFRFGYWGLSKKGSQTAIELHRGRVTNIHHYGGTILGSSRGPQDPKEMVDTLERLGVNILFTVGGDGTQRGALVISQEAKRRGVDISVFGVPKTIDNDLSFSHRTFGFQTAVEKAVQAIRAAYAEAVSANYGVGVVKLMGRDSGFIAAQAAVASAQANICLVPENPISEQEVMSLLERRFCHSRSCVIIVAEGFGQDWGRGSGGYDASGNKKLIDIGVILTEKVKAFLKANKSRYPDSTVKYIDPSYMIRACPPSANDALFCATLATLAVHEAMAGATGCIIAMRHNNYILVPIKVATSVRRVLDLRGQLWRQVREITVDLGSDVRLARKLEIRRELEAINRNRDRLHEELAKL
smiles,measurement,setting,value
COc1cc2nc(N(C)CCCNC(=O)[C@@H]3CCCO3)nc(N)c2cc1OC,outcome,[1],inactive
same,"activity, negative = inhibition","[2]; at 12.8 µM (top of the series), parasite line A",3.61%
same,"activity, negative = inhibition","[2]; at 12.8 µM (top of the series), parasite line B",7.55%
same,Potency,[3],inactive
same,Potency,[4],inactive
same,Potency,[5],inactive
same,Potency,[6],inactive
same,Potency,[7],inactive
same,Potency,[8],inactive
same,Potency,[9],inactive
same,Potency,[10],inactive
same,Potency,[11],inactive
same,Potency,[12],inactive
same,Potency,[13],inactive
same,Potency,[14],inactive
same,Potency,[15],inactive
same,Potency,[16],inactive
Cc1cc(O)c(C(C)C)cc1C1(c2cc(C(C)C)c(O)cc2C)OC(=O)c2ccccc21,Potency,[17],316 nM (active)
same,Potency,[18],1580 nM (active)
CSc1nc(N)c2ncn([C@@H]3O[C@@H](COP(=O)(O)OP(=O)(O)OP(=O)(O)O)[C@@H](O)[C@H]3O)c2n1,Potency,[18],inactive
N[C@H](COP(=O)(O)O)C(=O)O,Potency,[17],inactive
same,outcome,[1],inactive
same,"activity, negative = inhibition","[2]; at 28.7 µM (top of the series), parasite line A",15.2%
same,"activity, negative = inhibition","[2]; at 28.7 µM (top of the series), parasite line B",6.94%
same,Potency,[3],inactive
same,Potency,[4],inactive
same,Potency,[5],inactive
same,Potency,[6],inactive
same,Potency,[7],inactive
same,Potency,[8],inactive
same,Potency,[9],inactive
same,Potency,[10],inactive
same,Potency,[11],inactive
same,Potency,[12],inactive
same,Potency,[13],inactive
same,Potency,[14],inactive
same,Potency,[15],inactive
same,Potency,[16],inactive
COc1cc2c(cc1OC)[C@H](c1ccccc1)CN(C)CC2,Potency,[18],inactive
same,Potency,[19],inactive
CC(C)(C)c1ccc([C@@H](O)CCCN2CCC(C(O)(c3ccccc3)c3ccccc3)CC2)cc1,activation,[20],18.6%
O=C1O/C(=C\Br)CC[C@@H]1c1cccc2ccccc12,Potency,[18],3980 nM (active)
N[C@H](Cc1ccc(O)c(I)c1)C(=O)O,Potency,[17],inactive
CN1C[C@@H](O)[C@@H](O)[C@@H](O)[C@@H]1CO,Potency,[17],inactive
same,activation,[20],11.9%
CN(CCc1ccccn1)c1ccc2c(c1)Cc1ccccc1-2,Potency,[18],2510 nM (active)
CCN1/C(=C\C(C)=O)Sc2ccc(OC)cc21,Potency,[17],inactive
CC(C)[C@@H]1NC(=O)[C@H](CCCCN)NC(=O)[C@H](Cc2c[nH]c3ccccc23)NC(=O)[C@H](Cc2ccc(O)cc2)NC(=O)[C@H](C)N(C)C(=O)[C@H](Cc2ccccc2)NC1=O,Potency,[18],3980 nM (active)
N=C(N)SCCN1CCCCC1,"activity change, negative = inhibition",[18],-31.7% [at 11.4 µM]
NC(=O)C1=CN([C@@H]2O[C@@H](COP(=O)(O)OP(=O)(O)OC[C@@H]3O[C@H](n4cnc5c(N)ncnc54)[C@@H](OP(=O)(O)O)[C@@H]3O)[C@H](O)[C@@H]2O)C=CC1,Potency,[19],inactive
C[C@]1(c2ccccc2)O[C@@H]2C[C@@H]3[C@@H]4CCC5=CC(=O)C=C[C@@]5(C)[C@]4(F)[C@H](O)C[C@]3(C)[C@@]2(C(=O)CO)O1,Potency,[18],3160 nM (active)
O=C(O)CCCCCC[C@@H]1C(=O)NC(=O)N1CC[C@@H](O)C1CCCCC1,Potency,[17],inactive
N#CCCn1c(=O)c(CCc2ccccc2)nc2cnc(Oc3ccccc3)nc21,Potency,[17],7940 nM (active)
same,Potency,[18],2510 nM (active)
CN1CC[C@@]2(CCN3CCc4c(oc5ccccc45)[C@@H]3C2)N(C)C1=O,Potency,[19],inactive
Cc1ccccc1N1CCN(S(=O)(=O)C[C@@]23CC[C@H](C[C@H]2NC(=O)[C@@H](N)CCS(C)(=O)=O)C3(C)C)CC1,Potency,[18],3160 nM (active)
same,Potency,[19],inactive
CC(C)N(Cc1ccccc1)S(=O)(=O)c1n[nH]c(C(C)(C)C)n1,Potency,[17],3980 nM (active)
O=C(O)CSC1=NCCN1,"activity change, negative = inhibition",[18],7.95% [at 11.4 µM]
NC(N)=Nc1nc2ccc([N+](=O)[O-])cc2[nH]1,"activity change, negative = inhibition",[18],107% [at 11.4 µM]
O=[N+]([O-])c1ccc(Nc2nc3ccccc3s2)cc1,Potency,[17],1260 nM (active)
Nc1ncnc2c1ncn2[C@@H]1CCCO1,Potency,[17],inactive
same,activation,[20],-13.1%
O=C(O)/C=C\c1cnc[nH]1,activation,[20],-4.56%
CC(C)C[C@H](NC(=O)[C@@H](O)[C@@H](N)Cc1ccccc1)C(=O)O,Potency,[19],1580 nM (active)
NCC[C@H]1CCC[C@H](CCN)N1,Potency,[19],inactive
OC[C@@H]1NC[C@@H](O)[C@@H](O)[C@H]1O,Potency,[19],inactive
O=c1[nH]c2[nH]c(=S)[nH]c(=S)c2[nH]1,Potency,[17],1260 nM (active)
Nc1ccc(CCNc2ncnc3c2ncn3[C@@H]2O[C@@H](CO)[C@H](O)[C@@H]2O)cc1,activation,[20],0.683%
C=C1CC[C@H](O)C/C1=C/C=C1\CCC[C@]2(C)[C@H]1CC[C@H]2[C@@H](C)CCCC(C)C,activation,[20],-0.192%
CCCC[C@]1(C2CCCC2)Cc2cc(OCC(=O)O)c(Cl)c(Cl)c2C1=O,Potency,[17],2510 nM (active)
C[C@@H]1O[C@@H](n2cc(F)c(=O)[nH]c2=O)[C@H](O)[C@@H]1O,Potency,[19],inactive
Cc1sc2ccccc2[n+]1CCC(=O)O,activation,[20],-2.73%
O=C(O)/C=C\[C@H](O)c1ccc(Cl)cc1,Potency,[19],inactive
C[C@@H](Cc1ccccc1)Nc1ncnc2c1ncn2[C@@H]1O[C@@H](CO)[C@H](O)[C@@H]1O,Potency,[19],3980 nM (active)
CC(C)(C)c1onc(OCP(=O)(O)O)c1C[C@@H](N)C(=O)O,Potency,[19],inactive
OC[C@@H]1NC[C@@H](O)[C@H]1O,Potency,[19],inactive
